Source: PubChem (National Center for Advancing Translational Sciences (NCATS))
Only some compounds are listed: those with a hit (about 2.9% of all), similar ones and a draw of the others.
GLP-1R agonist – agonists of human GLP-1 receptor; P43220; Potency, µM (highest dose often 45.6 µM), inactives show top-dose activation, actives largely listed as activators; AID 624172; HEK293 GLP-1R CRE-luciferase, luminescence, 4-6 h; cells express a hypersensitive GLP-1R form; 0.007% of 380,000 active; also: potency is read from the fitted curve at half-maximal effect; % of control where 0% means no effect
Target sequence (P43220 whole entry, looked up): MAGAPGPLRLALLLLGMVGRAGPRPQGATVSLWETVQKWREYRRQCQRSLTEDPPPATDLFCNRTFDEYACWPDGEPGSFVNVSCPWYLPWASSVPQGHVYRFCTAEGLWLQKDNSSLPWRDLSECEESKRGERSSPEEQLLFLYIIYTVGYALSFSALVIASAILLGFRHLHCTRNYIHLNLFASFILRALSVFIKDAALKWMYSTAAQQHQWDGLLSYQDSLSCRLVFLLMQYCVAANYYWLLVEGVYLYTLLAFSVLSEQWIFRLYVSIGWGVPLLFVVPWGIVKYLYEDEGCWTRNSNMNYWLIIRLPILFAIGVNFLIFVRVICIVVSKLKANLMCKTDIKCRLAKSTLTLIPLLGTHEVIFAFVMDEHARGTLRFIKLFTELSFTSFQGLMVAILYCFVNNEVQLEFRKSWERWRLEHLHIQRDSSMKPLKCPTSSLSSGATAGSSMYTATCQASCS
LDHA inh – LDHA (human) enzyme inhibition; P00338; purified LDHA, NADH/diaphorase-resazurin fluorescence; active compounds read low; activity change, % (values are at about 110 or 230 µM); 0.15% of 480,000 active; AID 1347041; in the data active = activity change below about -30%; inconclusive = mostly about -25% to -30%;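 also: plate controls were DMSO wells for no effect and wells without enzyme for full effect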
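Human LDH5 (2 nM) was incubated with 0.06 mM NADH and 0.2 mM pyruvate for 5 min at room temperature in Tris pH 7.4. Remaining NADH was coupled through diaphorase/resazurin, and resorufin fluorescence was read at 0 and 20 min.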
p53 reactivation – re-activators of mutant p53. 0.063% of 320,000 active. Potency, µM (top dose mostly 92.2 µM), for the others: top-dose activity change, positive = activation, most hits filed as activators. H1299 p53-A138V BP100-luciferase reporter, luminescence, 24 h; also: potency is read from the fitted curve at half-maximal effect; % of control where 0% means no effect; nearly all actives have a fitted effect of over 45% in size
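H1299 (p53-null), stable ts p53-A138V + BP100-Luc; 1000 cells/well, Opti-MEM/10% FBS; cpd 4 pt, 1:5; 24 h, 37 deg C, 5% CO2; detection reagent 10 min RT; luminescence.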
GLP-1R inv ag – inverse agonists of human GLP-1 receptor. 1.6% of 410,000 active. P43220. AID 624417. HEK293 GLP-1R CRE-luciferase, luminescence, 24 h; GLP-1R form is constitutively active. Potency, µM (doses to about 38.3 µM), for the others: top-dose activity change, negative = inhibition, usual class: inhibitors; also: potency is read from the fitted curve at half-maximal effect; % is scaled to controls: 0 for no effect and ±100 for the full control effect; nearly all actives have a fitted effect of over 55% in size
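qHTS in 1536-well format: reporter HEK293 cells expressing constitutive GLP-1R activity in DMEM + 10% Nu serum, 24 hr with compounds at 37 deg C, luminescence read after 12 min with detection reagent.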
HEK293 tox – cytotoxicity in counter-screen for GLP-1R inverse agonists. HEK293 cAMP-luciferase reporter cells, luminescence, 24 h. Potency, µM (doses to about 38.3 µM), inactives show top-dose activity change, negative = inhibition, usual class: inhibitors. 0.13% of 410,000 active;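 also: loss of luciferase light is scored as toxicity; potency is read from the fitted curve at half-maximal effect; % is scaled to controls: 0 for no effect and ±100 for the full control effect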
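To flag toxic compounds, the library was rerun on cells for 24 hr at 37 deg C and 5% CO2. Viability-linked luminescence was captured 12 min after adding luciferase detection reagent.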
ClpP mod – qHTS Assay for Activators of ClpP; ATP-dependent Clp protease proteolytic subunit (Bacillus subtilis (strain 168)), P80244; purified B. subtilis ClpP, FRET peptide cleavage, 20 min; Potency, µM (series often up to 57.5 µM), without a hit: at the top dose activity change, negative = active; 1.9% of 340,000 active; AID 651965, 2013; active = well fitted falling curve with a large enough effect; inconclusive = small, poorly fitted or top-dose-only effect; inactive = no such curve, though single readings can be large or run the other way; also: potency is read from the fitted curve at half-maximal effect; the source files actives as falling curves though it sought activators and does not explain the sign; nearly all actives have a fitted effect of over 65% in size
Target sequence (P80244 whole entry, looked up): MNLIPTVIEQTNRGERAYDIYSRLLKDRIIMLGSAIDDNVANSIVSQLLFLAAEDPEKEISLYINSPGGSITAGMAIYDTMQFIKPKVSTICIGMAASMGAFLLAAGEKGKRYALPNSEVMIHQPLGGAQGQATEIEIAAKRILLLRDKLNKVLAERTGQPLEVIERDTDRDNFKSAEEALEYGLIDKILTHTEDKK
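FRET quenching reversal measured ClpP activation: 10 microg/mL B. subtilis ClpP at pH 8 with the FRET-FV decapeptide, read at 430 nm after 320 nm excitation. The 20-min minus 0-min signal was scaled between DMSO/no-enzyme wells and ADEP (5.8 microM final).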
* = called active by the depositor; ! = not active in a repeat; [ ] = remark or other dose. Unless noted, calls follow the shape of the dose curve; as a rule, active = well fitted curve in the direction sought with a large enough effect; inconclusive = small, poorly fitted or top-dose-only effect, or another doubt; inactive = no such curve, though single readings can be large; an effect the other way counts as inactive or inconclusive.

For Cc1ccc(C(=O)N(Cc2ccccc2)C(C)(C)C)cc1C the results were GLP-1R agonist 0.4%, LDHA inh -3.4, p53 reactivation -1.2%, GLP-1R inv ag 7.08µM*, HEK293 tox -2.1% and ClpP mod 0.9%.
Screening COc1ccc2[nH]c(=O)c(CN(Cc3ccco3)C(=O)c3ccccc3)cc2c1 returned GLP-1R agonist 0.2%, LDHA inh 3.3, p53 reactivation -4.5%, GLP-1R inv ag 52.9%, HEK293 tox 2.0% and ClpP mod inconclusive.
`CCc1ccc(NC(=O)c2ccc(CN3C(=O)C(C)=C(c4ccc(C)cc4)S3(=O)=O)cc2)cc1` gave LDHA inh 0.2, GLP-1R inv ag -14.1%, HEK293 tox 22.3% and ClpP mod -3.0%.
O=C(Cc1cccc(C(F)(F)F)c1)NCc1ccc(CN2CCCCC2)cc1 was read as LDHA inh 7.2.
For COc1ccc(CCNC(=O)c2c(O)nc3c(C)cccn3c2=O)cc1 the results were LDHA inh 6.9, GLP-1R inv ag inconclusive, HEK293 tox 3.3% and ClpP mod -22.1%.
Cc1onc(-c2ccccc2Cl)c1C(=O)OCC(=O)N1CCCc2ccccc21 was read as GLP-1R agonist 5.3%, LDHA inh -6.7, p53 reactivation -4.4%, GLP-1R inv ag 10µM*, HEK293 tox -22.7% and ClpP mod -5.4%.
Screening Cc1ccccc1CN1CCN(C(=O)c2cccc3ccccc23)CC1 returned GLP-1R agonist 1.8%, LDHA inh -10.0, GLP-1R inv ag 10µM*, HEK293 tox -6.8% and ClpP mod 0.7%.
O=C(OCC(=O)N1CCCc2ccccc21)c1ccccc1NCCO was read as GLP-1R agonist 21.8%, LDHA inh -2.5, p53 reactivation -2.6%, GLP-1R inv ag inconclusive, HEK293 tox -17.0% and ClpP mod 31.6µM*.
c1ccc(-c2csc3ncnc(N4CCOCC4)c23)cc1 was read as GLP-1R agonist 8.2%, LDHA inh -3.9, p53 reactivation 2.0%, GLP-1R inv ag 0.0% and HEK293 tox 0.5%.
`Oc1ccc(-c2nc3ccccc3nc2-c2ccccc2)cc1` gave GLP-1R agonist 24.2%, LDHA inh -1.1, GLP-1R inv ag 3.98µM* and HEK293 tox -29.7%.
For Cc1ccc(S(=O)(=O)N2CCCCC2)cc1C(=O)OC(C)C(=O)NCC1CCCCC1 (centres undefined) the results were GLP-1R agonist 6.1%, LDHA inh -2.2, p53 reactivation 7.7%, GLP-1R inv ag 7.08µM*, HEK293 tox -4.0% and ClpP mod -1.8%.
Screening CCCCNc1c(-c2ccc(OC)c(SC(C)CC)c2)nc2cc(C)ccn12 (centres undefined) returned GLP-1R agonist -2.3%, LDHA inh 2.1, p53 reactivation 6.7%, GLP-1R inv ag inconclusive, HEK293 tox inconclusive and ClpP mod 27.3µM*!.
`Cc1c2c(nc3ccccc13)-c1ccccc1CC2` gave LDHA inh -20.9.
For Cc1cccn2cc(-c3ccc(S(=O)(=O)N4CCCCC4)cc3)nc12 the results were GLP-1R agonist 28.7%, LDHA inh -2.4, p53 reactivation 0.6%, GLP-1R inv ag inconclusive and HEK293 tox -19.3%.
Cc1ccc2c(c1)NC(=O)C(CC(=O)NCCCN1CCN(C3CCCCC3)CC1)O2 (centres undefined) was read as p53 reactivation 2.4%.
Screening O=C(Cn1c(=O)n(Cc2nc(-c3ccccc3)no2)c(=O)c2cc3c(cc21)OCO3)Nc1ccc(Cl)cc1 returned LDHA inh -15.5, GLP-1R inv ag 0.3%, HEK293 tox 1.0% and ClpP mod 12.6µM*.
CCc1ccc2oc(-c3cc(NC(=O)c4cccs4)ccc3Cl)nc2c1 was read as GLP-1R agonist 0.6%, LDHA inh 0.8, GLP-1R inv ag inconclusive, HEK293 tox -1.3% and ClpP mod inconclusive.
Screening CCc1nnc(SCC(=O)NC2CCCC2)nc1CC returned GLP-1R agonist 1.2%, LDHA inh -6.1, p53 reactivation 4.8%, GLP-1R inv ag 1.7%, HEK293 tox 8.3% and ClpP mod -4.8%.
CCOc1ccc(S(=O)(=O)Nc2ccccn2)c2ccccc12 was read as GLP-1R agonist 3.9%, LDHA inh -6.2, p53 reactivation -2.6%, GLP-1R inv ag 8.9%, HEK293 tox -8.5% and ClpP mod 35.5µM*.
CC(C)(C)c1cc(NC(=O)COc2ccc(Br)cc2)n(-c2ccccc2)n1 was read as GLP-1R agonist 4.8%, LDHA inh 1.6, p53 reactivation -4.5%, GLP-1R inv ag 8.91µM*, HEK293 tox -14.5% and ClpP mod -2.3%.
For Cc1cc(C(=O)Nc2ccc3ccccc3c2)c(C)o1 the results were GLP-1R agonist 7.4%, LDHA inh 3.7, p53 reactivation 25.1µM*, GLP-1R inv ag inconclusive and HEK293 tox 5.5%.
Screening O=C(Cc1cccc2ccccc12)NCC(=O)N1CCN(Cc2cccc(C(F)(F)F)c2)CC1 returned GLP-1R agonist 1.9%, LDHA inh 3.4, p53 reactivation -13.4%, GLP-1R inv ag 10µM*, HEK293 tox -3.1% and ClpP mod 0.6%.
`CCOc1cc(C2Nc3ccccc3C(=O)N2c2ccccc2OC)ccc1O` (centres undefined) gave GLP-1R agonist 17.1%, LDHA inh 17.3, p53 reactivation 2.5%, GLP-1R inv ag 2.5%, HEK293 tox -20.8% and ClpP mod inconclusive.
`CCOc1ccccc1C(=O)N1CCCCC1CCN1CCOCC1` (centres undefined) gave LDHA inh -7.5, GLP-1R inv ag 1.5%, HEK293 tox -20.3% and ClpP mod 0.1%.
For Nc1c(Cl)cc(C=O)cc1Cl the results were LDHA inh 1.6 and ClpP mod -2.2%.
